Screens (PubChem)
KB-V1 MDR tox – qHTS assay for MDR1-selective chemotherapeutics: Primary screen using the drug-selected MDR subline cells KB-V1 | KB-V1 MDR cells viability, CellTiter-Glo, 72 h | Potency, µM (doses to about 46.1 µM), hits mostly cytotoxic | 400,000 tested, 3.4% active | AID 1347076, 2019; also: nearly all actives have a fitted effect of over 60% in size
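KB-V1 cells (P-gp-expressing MDR subline of KB-3-1) in phenol-red-free DMEM with 10% FBS were exposed to library compounds over a concentration series for 72 h at 37 degrees C. Viability read by CellTiter-Glo luminescence; concentration-effect curves fitted after normalization.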
KB-3-1 cytotox – qHTS assay for MDR1-selective chemotherapeutics: Primary screen using the parental adenocarcinoma cell KB-3-1 | KB-3-1 viability, CellTiter-Glo ATP luminescence, 72 h | 400,000 tested, 1.4% active | AID 1347075, 2019 | Potency, µM (top dose mostly 46.1 µM), usual class: cytotoxic; also: nearly all actives have a fitted effect of over 60% in size
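Cytotoxicity in the drug-sensitive parental line KB-3-1 was scored as loss of CellTiter-Glo luminescence following 72 h incubation with compound. Values come from curve fitting of normalized concentration-response data.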
HT1080-NT tox – qHTS for induction of synthetic lethality in tumor cells producing 2HG: qHTS for the HT-1080-NT fibrosarcoma cell line | HT-1080-NT fibrosarcoma viability, CellTiter-Glo ATP luminescence, 48 h | Potency, µM (series often up to 46.1 µM), for the others: top-dose activity, negative = less viability, most hits filed as cytotoxic | 360,000 tested, 1.6% active | AID 686970, 2013;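 also: NT is the 2HG producing partner of a matched IDH1 knockdown line; 0% = DMSO-treated cells and -100% = media-only wells without cells; nearly all actives have a fitted effect of over 55% in size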
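Compounds were tested in concentration-response format on HT-1080-NT cells for 48 hours at 37 degrees C. Cell viability came from CellTiter-Glo luminescence; curves were classified by r2, response magnitude and activity.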
DT40 TDP1 CPT – qHTS for Inhibitors of human tyrosyl-DNA phosphodiesterase 1 (TDP1): qHTS in cells in presence of CPT | chicken DT40 Tdp1-/-;hTDP1 cells + 20 nM CPT, ATP luminescence, 48 h | 420,000 tested, 12% active | Potency, µM (series often up to 46.2 µM), without a hit: top-dose activity change, negative = growth inhibition, hits mostly inhibitors | AID 686979, 2013; also: nearly all actives have a fitted effect of over 55% in size
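Cell growth measured by CellTiter-Glo luminescence after a minimum 48 h, 37 C compound exposure with 20 nM CPT in Tdp1-knockout DT40 cells stably expressing hTDP1, seeded 400/well; qHTS titration format.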
DT40 TDP1 no CPT – qHTS for Inhibitors of human tyrosyl-DNA phosphodiesterase 1 (TDP1): qHTS in cells in absence of CPT; DT40 Tdp1-/- hTDP1 cells, no CPT, ATP luminescence, 48 h; Potency, µM (series often up to 46.2 µM), for the others: at the top dose activity change, negative = growth inhibition, actives largely listed as inhibitors; 420,000 tested, 15% active; also: nearly all actives have a fitted effect of over 55% in size
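Growth of hTDP1-complemented DT40 Tdp1-knockout cells is measured by ATP luminescence after at least 48 hr compound exposure at 37 °C, with DMSO substituting for the 20 nM CPT used in the parallel screen.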
HT1080 IDH1KD tx – qHTS for induction of synthetic lethality in tumor cells producing 2HG: qHTS for the HT-1080-IDH1KD cell line. HT-1080 IDH1 knockdown viability, ATP luminescence, 48 h. Potency, µM (highest dose often 46.1 µM), for inactives: at the highest dose activity, negative = toxicity, usual class: cytotoxic. 360,000 tested, 2% active. AID 686971, 2013;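 also: 0% = DMSO wells and -100% = cell-free medium wells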
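CellTiter-Glo luminescence after 48 h compound exposure at 37 degrees C of IDH1-knockdown HT-1080 cells in 5% FBS RPMI. %Activity scaled between DMSO wells and cell-free media wells, with curves fitted and assigned curve classes.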
* = called active by the depositor; i = inactive; ? = inconclusive; . = not tested or not shown; [ ] = dose if it differs, or a comment. In the library only some 19% were active in any assay of this set; here they are far more common. Calls follow the shape of the dose curve; as a rule, active = well fitted curve in the direction sought with a large enough effect; inconclusive = small, poorly fitted or top-dose-only effect, or another doubt; inactive = no such curve, though single readings can be large; an effect the other way counts as inactive or inconclusive. Unless noted, % is scaled to controls: 0 for no effect and ±100 for the full control effect; potency is read from the fitted curve at half-maximal effect.

SMILES	KB-V1 MDR tox	KB-3-1 cytotox	HT1080-NT tox	DT40 TDP1 CPT	DT40 TDP1 no CPT	HT1080 IDH1KD tx
Cn1c(SCc2c(F)cccc2Cl)nnc1-c1cccs1	i	?	2%	-10%	?	-4%
O=C(Cn1nc(-c2ccccc2)nc(Cc2ccccc2)c1=O)Nc1ccccc1	.	.	.	-8%	-20%	.
O=C(c1ccco1)N1CCC2(CC1)CN(Cc1cc(C(F)(F)F)cc(C(F)(F)F)c1)C2	.	.	.	-30%	-25%	.
CC(NC(=O)C1(c2cccs2)CCOCC1)c1ccccc1 (stereo not given)	i	i	4%	-8%	-25%	2%
CC(C)Cn1c(N)c(C(=O)COC(=O)C2Cc3ccccc3CN2S(C)(=O)=O)c(=O)n(C)c1=O (stereo not given)	.	.	0%	6.5µM*	5.2µM*	-4%
COc1cccc(-c2nn(-c3ccccc3)cc2CN(C)Cc2c(C)nc3ccccn23)c1	i	i	?	?	?	?
O=S(=O)(c1cccc(C(F)(F)F)c1)N1CCCC1c1cccnc1 (stereo not given)	?	i	0%	-3%	?	0%
COC(=O)N1CCC2(CC1)CN(C(c1ccccc1)c1ccccc1)C2	.	.	.	-6%	?	.
CCOC(=O)CCSc1cc(C)c2ccccc2n1	i	i	5%	-2%	-22%	-2%
CN(NC1OC(=O)c2ccccc21)c1ccccc1[N+](=O)[O-] (stereo not given)	i	i	19%	9%	-5%	6%
O=C(N/N=C/c1ccc(O)cc1)c1cc(-c2ccccc2)nc2ccccc12	i	?	-25%	?	?	-27%
CCCCN(C)CCNC(=O)c1ccc(Cn2c(=S)[nH]c3ccc(Br)cc3c2=O)cc1	i	i	21µM*	26µM*	?	15µM*
O=C(Nc1ccc(Cl)c(S(=O)(=O)N2CCOCC2)c1)c1ccc2c(c1)OCCO2	?	i	-21%	?	?	-29%
CN(Cc1ccccc1)C(=O)c1nc(-c2ccc(Cl)cc2)n2c1CCCCC2	i	i	.	?	?	.
Cc1ccc(C2(O)CN(c3ccccc3C)C3=[N+]2CCS3)cc1 (stereo not given)	?	i	8%	12µM*	18µM*	4%
COC(=O)Sc1nc(N2CCOCC2)c2c(c1C#N)CC(C)(C)OC2	i	i	-6%	26µM*	?	0%
C/C(=N\NC(=O)c1cc2ccccc2cc1O)c1cccs1	?	i	?	-21%	13µM*	?
O=C(c1ccc2c(c1)OCCO2)C1CCN(C(=O)c2ccc(F)c(F)c2)CC1	5.8µM*	?	-2%	?	16µM*	?
O=C(NCCc1nccs1)C1CCC(=O)N(Cc2cccc(C(F)(F)F)c2)C1 (stereo not given)	.	.	3%	1%	1%	3%
CCOc1ccc(C2c3cc(OC)c(OC)cc3CC(=O)N2c2ccccc2)cc1 (stereo not given)	i	i	1%	-14%	-30%	-22%
CCOC(=O)c1cnc2ccc(C)cc2c1Nc1ccc(N2CCOCC2)cc1	i	?	?	?	?	?
CC1=C(c2ccc(C)cc2)S(=O)(=O)NC1=NCCCN1CCN(c2ccccc2F)CC1	i	i	.	?	16µM*	.
COc1cccc(CNc2ccc(N3CCCCC3)cc2)c1OC	?	?	-5%	26µM*	?	-14%
O=S1(=O)N[C@@H](Cc2ccccc2)COc2cc(N3CCSCC3)ccc21	i	i	4%	-1%	-24%	4%
Cc1nnc(SCc2cc(=O)n3cccc(C)c3n2)s1	.	.	.	?	1%	.
SMILES	KB-V1 MDR tox	KB-3-1 cytotox	HT1080-NT tox	DT40 TDP1 CPT	DT40 TDP1 no CPT	HT1080 IDH1KD tx
COc1ccccc1S(=O)(=O)Cc1ccc(C(=O)NC2CCCCC2)o1	15µM*	i	10%	-17%	?	3%
CCCCc1ccc(NC(=S)NCCc2ccc(F)cc2)cc1	?	i	?	?	?	?
O=C(c1c(F)cccc1F)N1CCN(c2cccc(C(F)(F)F)c2)CC1	i	i	10%	?	?	1%
COc1ccc(OC)c(S(=O)(=O)Nc2cc3c4c(c2)CC(=O)N4CCC3)c1	i	i	-23%	?	15µM*	-13%
Cc1cc(NC(=S)N(Cc2ccc(Br)cc2)Cc2ccc(C(=O)O)cc2)ccc1Cl	i	i	?	-17%	?	?
CCOC(=O)c1ccc(NC(=S)NCC(O)c2ccccc2)cc1 (stereo not given)	i	i	9%	?	18µM*	9%
CC1=C(C(N)=O)C(c2ccccc2[N+](=O)[O-])n2ncnc2N1 (stereo not given)	i	i	-5%	-14%	-6%	-1%
COCCCn1[nH]c2c3c(ccc2c1=O)C(=O)c1ccccc1C3=O	15µM*	?	?	16µM*	16µM*	?
COc1cc2c(cc1NC(=O)c1ccccc1C)n(C)c(=O)n2C	i	i	.	?	?	.
CCCn1c2ccccc2c2cnn(CC(=O)N(CCCOC(C)C)Cc3ccco3)c(=O)c21	?	i	.	16µM*	16µM*	.
COc1ccc(C(=O)C=Cc2ccc(OCc3ccccc3)c(OC)c2)cc1OC	?	?	?	7.3µM*	4.6µM*	?
OCCN1CCN(c2ncnc3scc(-c4ccc(F)cc4)c23)CC1	i	i	-11%	-7%	4%	-17%
CSC[C@H]1CN(c2ccccc2)C(=O)[C@@H]1CC(=O)Nc1ccc(Br)cc1	?	i	3%	1%	-2%	2%
